For four compounds, composite z-score and z-score results are on record in PubChem BioAssay.

Where “and” joins values, the source holds several entries; their conditions need not be identical. Equal values may be shown once. Calls of active or inactive are those of the source. Unless noted, no rule for the calls is given here.

Test [1] in a line: compounds binding Alexa647 anti-His antibody – biochemical, small-molecule microarray, 635 nm fluorescence, artefact control for SMM control protein annotation, primary screen (AID 1128).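 Also: score merges feature fluorescence with signal-to-noise for each printed compound spot.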 The settings on record: higher = more signal.
The test system of test [2] is Human papillomavirus type 1a E7 protein (residues 1-88). Put plainly: HPV1a E7 small-molecule binders, primary screen, biochemical, small-molecule microarray, residues 1-88, 635 nm (AID 1129). The following applies: small-molecule microarray binding, fluorescence 635 nm; higher = more signal.
The target of test [3] is Focal adhesion kinase 1 (Homo sapiens) (UniProt Q05397). Put plainly: PTK2 protein binding on printed compound slides – biochemical, small-molecule microarray, 635/667 nm fluorescence, BSA, DTT, primary screen (AID 1130).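 Also: composite of spot emission at 667 nm and signal to noise over triplicate slides.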 The following applies: 635 nm fluorescence, higher = more signal.
Test [4] concerns Fibrinogen (Alexa647-labelled). Put plainly: Alexa647-fibrinogen binding to printed small molecules – biochemical, small-molecule microarray, 635/667 nm fluorescence, artefact control for SMM control-protein annotation, profiling panel (AID 1131).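 Also: z-score merges 667 nm fluorescence with per-spot signal-to-noise over triplicate slides.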 The settings on record: fibrinogen-A647 binding fluorescence, higher = more signal.
For test [5], the target named is Follistatin (Homo sapiens) (UniProt P19883). Kind of test: FST protein binding to printed compounds – biochemical, small-molecule microarray, 635/667 nm fluorescence, primary screen (AID 1132). The settings on record: 635 nm fluorescence, higher = more signal.
The target of test [6] is Fibroblast growth factor 2 (Homo sapiens) (UniProt P09038). Put plainly: basic fibroblast growth factor binding to printed compounds – biochemical, small-molecule microarray, 635/667 nm fluorescence, primary screen (AID 1133). The settings on record: FGF2, fluorescence 635/667, higher = more signal.
A short description of test [7]: JC-1 mitochondrial potential readout, lung cancer cells – cell-based, A549, JC-1 fluorescence, basal, 24 h, 100 nL, profiling panel (AID 1138).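 Also: A549 lung adenocarcinoma cells under basal conditions with no added stimulus; test concentration not given here.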 The following applies: higher = more signal.
The test system of a further test is Lefty1. Kind of test: Lefty1 protein binding to printed compounds – biochemical, small-molecule microarray, 635/667 nm fluorescence, primary screen (AID 1139). The settings on record: fluorescence 635/667, higher = more signal.
Test [8] concerns wheat germ agglutinin (Triticum aestivum), Alexa647-labelled. Kind of test: Alexa647-WGA lectin binding to printed small molecules – biochemical, small-molecule microarray, 635/667 nm fluorescence, artefact control for SMM control-protein annotation, profiling panel (AID 1140).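 Also: score merges 667 nm feature emission with signal to noise over triplicate slides.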 The following applies: WGA-A647 binding, 635 nm fluorescence, higher = more signal.
Test [9] deals with Luciferin 4-monooxygenase (Photinus pyralis) (UniProt P08659). Kind of test: inhibition of purified Photinus pyralis luciferase – biochemical, luminescence, purified enzyme, 2006 set, primary screen (AID 1141).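 Also: cell-free assay with purified firefly luciferase at 100 ng per well in PBS; test concentration not given here.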 The settings on record: purified firefly luciferase, SteadyGlo luminescence, 30 min; higher = more signal, called active from +8 up or from −8 down.
For test [10], the system named is Wnt5a (protein binding on small-molecule microarray). Kind of test: small molecules binding Wnt5a protein – biophysical, small-molecule microarray, 635/667 nm fluorescence, primary screen (AID 1142).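 Also: fluorescence read at 667 nm with signal to noise per printed feature.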 The following applies: 635 nm fluorescence, higher = more signal.
The nature of test [11]: ATP-based viability of Huh7 replicon cells – cell-based, CellTiter-Glo luminescence, basal, 48 h, cytotoxicity control for HCV replication inhibitor project, primary screen (AID 1143).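 Also: Huh7 hepatoma cells carrying a hepatitis C replication reporter with no stimulus; test concentration not given here.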 The settings on record: higher = more signal, called active from +8 up or from −8 down. In general terms: Replicon systems follow genome replication, usually without infectious particles.
Test [12] can be described thus: Pseudomonas biofilm growth suppression – PAO1 strain, BacTiter-Glo luminescence, LB-PBS, primary screen (AID 1144). The settings on record: P. aeruginosa PAO1 biofilm, 12 h, higher = more signal.
Test [13] in a line: basal CRE-LacZ reporter activity in PC12 – cell-based, unstimulated, primary screen (AID 1145). The settings on record: no forskolin, luminescence, 4.5 h, higher = more signal, called active from +8 up or from −8 down.
The nature of test [14]: forskolin-driven CRE-LacZ activity in PC12 – cell-based, CRE-LacZ reporter, forskolin-stimulated, primary screen (AID 1146).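 Also: PC12 cells with 6xCRE LacZ reporter stimulated by forskolin 10 µM; beta-galactosidase reporter signal reflecting CREB driven transcription.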 The following applies: luminescence, 4.5 h, higher = more signal, called active from +8 up or from −8 down.
For test [15], the target named is Streptavidin (Streptomyces avidinii) (UniProt P22629). Put plainly: compounds binding control protein streptavidin – biophysical, small-molecule microarray, 635/667 nm fluorescence, artefact control for SMM compound annotation, primary screen (AID 1147).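 Also: signal reflects streptavidin binding to arrayed compounds as a control protein.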 The following applies: higher = more signal.
Test [16] is described as follows: probe aInhba binding on compound microarray – biochemical, small-molecule microarray, 635/667 nm fluorescence, primary screen (AID 1148).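 Also: score merges 667nm spot fluorescence with signal-to-noise for antibody binding to printed compounds.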 The following applies: higher = more signal.
Test [17] has as its target Torsin-1A (Homo sapiens) (UniProt O14656). Kind of test: TOR1A wild-type binding on microarray – cell lysate, small-molecule microarray, lysate, 635/667 nm, primary screen (AID 1149). The settings on record: COS7 hTOR1A-WT lysate, 635 nm fluorescence, higher = more signal.
Test [18] has the same target. Put plainly: torsin A mutant lysate binding on microarrays – cell lysate, small-molecule microarray, COS7 lysate, 635/667 nm fluorescence, primary screen (AID 1150).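 Also: score pools 667 nm emission and signal to noise measuring lysate protein binding.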 The following applies: COS7 hTOR1A mutant lysate, 635 nm fluorescence, higher = more signal.
Test [19] deals with Sonic hedgehog protein (Shh). Kind of test: Sonic hedgehog microarray binding compounds – biochemical, small-molecule microarray, 635/667 nm fluorescence, primary screen (AID 1151).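 Also: Shh protein binding to compounds spotted on small-molecule microarray slides; score combines spot fluorescence intensity with signal-to-noise across triplicate slides.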 The settings on record: 635 nm fluorescence, higher = more signal.

Torsin-1A (Homo sapiens), sequence (O14656 whole entry, looked up): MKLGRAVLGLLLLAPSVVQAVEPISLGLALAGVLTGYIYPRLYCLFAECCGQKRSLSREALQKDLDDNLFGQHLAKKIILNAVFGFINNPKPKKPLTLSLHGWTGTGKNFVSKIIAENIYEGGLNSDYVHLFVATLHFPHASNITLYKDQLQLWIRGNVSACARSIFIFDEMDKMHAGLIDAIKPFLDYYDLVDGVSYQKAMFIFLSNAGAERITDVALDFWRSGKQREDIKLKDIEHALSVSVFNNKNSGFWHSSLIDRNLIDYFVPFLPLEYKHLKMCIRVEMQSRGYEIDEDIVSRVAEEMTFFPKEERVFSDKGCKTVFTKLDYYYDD
Follistatin (Homo sapiens), sequence (P19883 whole entry, looked up): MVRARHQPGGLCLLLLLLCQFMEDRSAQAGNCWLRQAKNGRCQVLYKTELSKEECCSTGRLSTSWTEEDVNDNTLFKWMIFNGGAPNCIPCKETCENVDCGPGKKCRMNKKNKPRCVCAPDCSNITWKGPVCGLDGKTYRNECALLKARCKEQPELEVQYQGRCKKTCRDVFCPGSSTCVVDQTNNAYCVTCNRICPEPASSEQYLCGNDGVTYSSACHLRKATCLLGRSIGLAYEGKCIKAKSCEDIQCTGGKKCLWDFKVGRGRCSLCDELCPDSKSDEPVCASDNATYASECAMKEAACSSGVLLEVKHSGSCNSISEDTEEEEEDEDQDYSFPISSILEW
Focal adhesion kinase 1 (Homo sapiens), sequence (Q05397 whole entry, looked up): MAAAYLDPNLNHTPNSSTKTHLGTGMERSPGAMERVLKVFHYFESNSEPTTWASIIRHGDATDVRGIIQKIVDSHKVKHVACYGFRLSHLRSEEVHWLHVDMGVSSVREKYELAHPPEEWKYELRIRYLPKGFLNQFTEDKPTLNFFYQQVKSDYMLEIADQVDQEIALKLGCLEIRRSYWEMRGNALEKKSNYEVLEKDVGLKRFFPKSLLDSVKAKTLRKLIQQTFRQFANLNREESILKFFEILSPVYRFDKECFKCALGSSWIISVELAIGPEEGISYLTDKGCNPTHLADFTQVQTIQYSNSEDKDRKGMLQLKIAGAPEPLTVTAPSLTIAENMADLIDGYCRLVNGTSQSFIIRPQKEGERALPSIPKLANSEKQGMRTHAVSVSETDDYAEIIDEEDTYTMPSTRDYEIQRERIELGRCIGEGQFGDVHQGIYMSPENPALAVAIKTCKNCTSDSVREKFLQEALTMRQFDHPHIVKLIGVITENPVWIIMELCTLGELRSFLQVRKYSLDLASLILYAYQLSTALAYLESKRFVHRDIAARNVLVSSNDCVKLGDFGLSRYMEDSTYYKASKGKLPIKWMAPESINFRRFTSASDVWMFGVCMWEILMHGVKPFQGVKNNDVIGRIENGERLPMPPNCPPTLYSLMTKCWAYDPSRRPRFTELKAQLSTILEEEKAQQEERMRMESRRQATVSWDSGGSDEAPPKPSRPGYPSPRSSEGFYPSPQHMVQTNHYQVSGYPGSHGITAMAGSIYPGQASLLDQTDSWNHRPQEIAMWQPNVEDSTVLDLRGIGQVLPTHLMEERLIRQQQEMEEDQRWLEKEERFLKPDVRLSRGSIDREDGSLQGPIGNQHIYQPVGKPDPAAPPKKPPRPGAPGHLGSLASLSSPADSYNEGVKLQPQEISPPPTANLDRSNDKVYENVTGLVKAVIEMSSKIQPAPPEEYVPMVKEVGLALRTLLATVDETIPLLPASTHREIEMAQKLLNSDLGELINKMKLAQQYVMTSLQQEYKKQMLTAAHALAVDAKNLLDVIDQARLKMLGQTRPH
Streptavidin (Streptomyces avidinii), sequence (P22629 whole entry, looked up): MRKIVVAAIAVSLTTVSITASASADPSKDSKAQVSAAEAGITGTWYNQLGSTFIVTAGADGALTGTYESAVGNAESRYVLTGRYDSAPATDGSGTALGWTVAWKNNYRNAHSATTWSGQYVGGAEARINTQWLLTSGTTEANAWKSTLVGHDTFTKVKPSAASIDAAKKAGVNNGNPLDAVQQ
Fibroblast growth factor 2 (Homo sapiens), sequence (P09038 whole entry, looked up): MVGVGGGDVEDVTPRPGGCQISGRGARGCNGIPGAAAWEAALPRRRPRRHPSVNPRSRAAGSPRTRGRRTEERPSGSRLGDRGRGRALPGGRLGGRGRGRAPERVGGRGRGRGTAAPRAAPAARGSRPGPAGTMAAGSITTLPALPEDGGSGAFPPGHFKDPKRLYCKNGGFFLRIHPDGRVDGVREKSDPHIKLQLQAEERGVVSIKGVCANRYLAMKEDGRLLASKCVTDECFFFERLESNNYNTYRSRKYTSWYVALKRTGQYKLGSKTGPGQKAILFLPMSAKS
Luciferin 4-monooxygenase (Photinus pyralis), sequence (P08659 whole entry, looked up): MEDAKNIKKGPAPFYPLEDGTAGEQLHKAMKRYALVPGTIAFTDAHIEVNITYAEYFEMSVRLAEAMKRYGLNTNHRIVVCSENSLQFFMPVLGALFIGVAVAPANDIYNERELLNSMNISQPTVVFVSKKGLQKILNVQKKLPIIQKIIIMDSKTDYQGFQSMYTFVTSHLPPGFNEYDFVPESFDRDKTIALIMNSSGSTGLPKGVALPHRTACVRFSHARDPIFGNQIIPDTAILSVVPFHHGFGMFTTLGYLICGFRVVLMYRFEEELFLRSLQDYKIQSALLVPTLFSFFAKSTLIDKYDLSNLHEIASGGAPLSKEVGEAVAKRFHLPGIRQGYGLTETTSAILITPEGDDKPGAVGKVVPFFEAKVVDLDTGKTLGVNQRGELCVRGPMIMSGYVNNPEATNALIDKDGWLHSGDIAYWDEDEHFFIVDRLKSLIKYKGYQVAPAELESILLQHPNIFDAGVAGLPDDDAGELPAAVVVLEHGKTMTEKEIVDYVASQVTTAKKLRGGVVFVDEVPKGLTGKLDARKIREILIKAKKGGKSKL

In the case of `COC(=O)C1=C2N(Cc3ccccc3)C(C)=C(C(=O)OC)[C@@H](c3ccccc3)N2C(=O)[C@](O)(C(=O)OC)C1`, the composite z-score was 0.0444 and -0.657 in test [1]; 0.644 and 0.0112 in [2]; 0.268 and -0.172 in test [3]; 0.985 and 0.0539 in test [4]; 0.419 and 0.587 in [5]; 1.71 and 0.858 in test [6]. For the same compound, the composite z-score with Lefty1 was 0.911 and 0.508; in [8], 0.526 and -0.342; in test [10], -0.0382 and -0.0845; in test [15] it was -0.302 and -0.327; in test [16], -0.0736 and -0.0895; with Torsin-1A (Homo sapiens) [17], 1.04 and 2.21. The composite z-score was 0.42 and 3.89 in the test with Torsin-1A (Homo sapiens) [18]; 0.71 and 0.673 in test [19]. The z-score in test [7] is 0.218 and 0.136; in test [9], -0.0132 (inactive) and 0.18 (inactive); in [11] it was -0.124 (inactive) and 0.0688 (inactive); in test [12] it was 0.917 (inactive) and -0.22 (inactive); in test [13] it was 2.08 (inactive) and 1.8 (inactive); in test [14] it was -1.03 (inactive) and -0.435 (inactive).
`C=CCN(CCCC)C(=O)C(c1cccs1)N(C(=O)/C=C\C(=O)O)c1c(Cl)cccc1CO` (stereo not given): the composite z-score in [1] was -0.71 and -0.792; in test [2], -0.925 and -1.1; in test [3], -0.859 and 1.27; in test [4] it was -2.84 and -3.52; in test [5], -2.44 and -1.69; in test [6], -2.72 and -1.18. Also, the composite z-score in the test with Lefty1 is -2.81 and -2.2; in test [8], -0.178 and -0.7; in test [10], -1.57 and -1.27; in test [15] it was -1.55 and -0.309; in test [16] it was -0.38 and -0.186; in the test with Torsin-1A (Homo sapiens) [17], -4.75 and -2.7. The composite z-score in the test with Torsin-1A (Homo sapiens) [18] was -3.62 and -2.89; in [19], -1.48 and -1.63. For the same compound, the z-score was -0.107 and -0.132 in test [7]; 1.01 (inactive) and 0.833 (inactive) in [9]; 0.665 (inactive) and 0.504 (inactive) in test [11]; -0.428 (inactive) and 0.0609 (inactive) in test [12]; -0.761 (inactive) and 0.329 (inactive) in test [13]; 0.325 (inactive) and -0.167 (inactive) in [14].
Turning to `C#CCN1C(/C=C/c2ccccc2)C(=O)OC[C@H]1c1ccccc1` (stereo not given in full), the composite z-score in [1] was 0.195 and 0.338; in test [2], 0.455 and 0.0982; in [3], 0.0124 and 0.142; in [4] it was -0.106 and 0.137; in [5] it was 1.28 and 0.768; in test [6] it was 0.441 and 1.07. The composite z-score in the test with Lefty1 is 0.622 and 0.295; in test [8] it was -0.19 and 0.017; in test [10] it was 0.161 and 0.111; in test [15], -0.0296 and -0.175; in test [16], -0.0853 and 0.0807; in the test with Torsin-1A (Homo sapiens) [17], 0.419 and -0.479. Further, the composite z-score with Torsin-1A (Homo sapiens) [18] is 0.436 and 0.128; in [19] it was 0.713 and 1.03. Further, the z-score is -0.411 and -1 in test [7]; -0.415 (inactive) and 0.754 (inactive) in [9]; -5.93 (inactive) and -0.403 (inactive) in test [11]; -0.793 (inactive) in test [12]; 2.48 (inactive) and -0.682 (inactive) in [13]; -1.66 (inactive) and -0.836 (inactive) in [14].
On to `CCCNC(=O)OC[C@H]1O[C@H](CCON=C(C)CCC(=O)OC[C@H]2O[C@H](C#Cc3ccccc3)C=C[C@@H]2Oc2ccc(C)cc2)C=C[C@@H]1Oc1ccc(OC)cc1`, for which the composite z-score in [1] is 0.0888; in test [2], -0.216; in [3], -0.17; in test [4] it was -0.185; in [5] it was -0.437; in test [6] it was -0.251. In addition, the composite z-score with Lefty1 is 0.0233; in test [8], -0.26; in test [10], -0.284; in test [15] it was 1.07; in [16] it was -0.103; with Torsin-1A (Homo sapiens) [17], -0.474. Moreover, the results for the composite z-score (with Torsin-1A (Homo sapiens) [18]; in [19]) were -0.352 and 0.0277, respectively. For the same compound, the z-score in [7] was -0.611; in [9] it was 1.41 (inactive); in test [11], -0.538 (inactive); in test [12] it was -0.145 (inactive); in test [13] it was -0.729 (inactive); in test [14], 0.872 (inactive).
